Results published in PubChem BioAssay (NCI).
This is part of a sample that, as a whole, favours compounds with a hit. Of some 83,000 tested, about 20% had one in any assay.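 The endpoint reported here, percent growth, reads 100 for growth as untreated, 0 for no net growth and -100 for all cells dead.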 Unmarked numbers belong to inactive results. Activity calls are given as the source filed them. Rule for the calls: active = growth percent below 10; inactive = the rest.

Columns and labels:
Assay in all cases: NCI-60 one-dose screen, 48 h (100 = growth as untreated, 0 = no growth, -100 = all killed)
Settings in all cases: 10 µM unless noted
NCI-H23 lung = system: NCI-H23 lung
NCI-H226 lung = system: NCI-H226 lung
HOP-62 NSCLC = system: HOP-62 NSCLC
NCI-H460 lung = system: NCI-H460 lung
HOP-92 NSCLC = system: HOP-92 NSCLC
NCI-H522 lung = system: NCI-H522 lung
A549/ATCC NSCLC = system: A549/ATCC NSCLC
786-0 renal = system: 786-0 renal
COLO 205 colon = system: COLO 205 colon
DU-145 prostate = system: DU-145 prostate
K-562 leukemia = system: K-562 leukemia
MALME-3M melanoma = system: MALME-3M melanoma
MDA-MB-231 breast = system: MDA-MB-231 breast
RXF 393 renal = system: RXF 393 renal
SF-268 CNS = system: SF-268 CNS
SF-295 CNS = system: SF-295 CNS
SF-539 CNS = system: SF-539 CNS
UACC-257 melanoma = system: UACC-257 melanoma
M14 melanoma = system: M14 melanoma
NCI-H322M lung = system: NCI-H322M lung

Structure (SMILES)	growth (NCI-H23 lung)	growth (NCI-H226 lung)	growth (HOP-62 NSCLC)	growth (NCI-H460 lung)	growth (HOP-92 NSCLC)	growth (NCI-H522 lung)	growth (A549/ATCC NSCLC)	growth (786-0 renal)	growth (COLO 205 colon)	growth (DU-145 prostate)	growth (K-562 leukemia)	growth (MALME-3M melanoma)	growth (MDA-MB-231 breast)	growth (RXF 393 renal)	growth (SF-268 CNS)	growth (SF-295 CNS)	growth (SF-539 CNS)	growth (UACC-257 melanoma)	growth (M14 melanoma)	growth (NCI-H322M lung)
c1n[nH]cc1-c1nc2ccc3cn[nH]c3c2c2c1CCCC2	90.2%	46.4%	79.9%	101%	85.2%	70.7%	95.1%	110%	102%	93%	101%	72.9%	58.3%	44.8%	94.1%	89.4%	80.8%	100%	93.2%	–
COc1cc(CNC(=O)C[C@H](C)CCC=C(C)C)ccc1OCc1cn(-c2ccc(Cl)cc2Cl)nn1	56.6%	66.4%	11.3%	75.1%	-3.27% (active)	55.4%	59.4%	38.9%	105%	90.5%	81.4%	79.3%	59.7%	14.1%	52.3%	41.8%	66.9%	92%	102%	–
CCCCC[C@@H]1C/C=C(\C)[C@@H](O)C(C)(C)C(=O)[C@@H](C)/C=C(\C)[C@@H]2C[C@H](O)C[C@](O)(CC(=O)O1)O2	31%	14%	68.7%	49.6%	60.4%	12.5%	36.8%	65.8%	37.6%	41.3%	13.6%	34.9%	83.4%	68%	43.1%	11%	73.8%	1.3% (active)	49.6%	–
COc1cc(CNC(=O)C[C@H](C)CCC=C(C)C)ccc1OCc1cn(-c2ccc(Br)cc2)nn1	60.1%	70.2%	65.1%	74.2%	45.9%	41.6%	78.6%	68.7%	113%	92.7%	66.3%	85.4%	80.6%	61.8%	71.7%	63.2%	51.2%	86.3%	97.2%	–
N#Cc1c(-c2ccc(F)cc2)nc(SCc2ccccc2)nc1N1CCNCC1	–	-58.8% (active)	-78.8% (active)	-85.5% (active)	-92.2% (active)	-81.6% (active)	-90.9% (active)	-94% (active)	-66% (active)	-79.8% (active)	-22% (active)	-97.3% (active)	-98.5% (active)	-94.8% (active)	-31.2% (active)	-83% (active)	-99.4% (active)	-93.2% (active)	-90.2% (active)	-53.7% (active)
OCCn1cc(-c2nc3ccc4[nH]ncc4c3c3c2CCCC3)cn1	43.1%	17.9%	57.7%	20%	51.8%	38.9%	26.6%	43.1%	32.8%	36.2%	21.4%	24.1%	54.9%	-12.6% (active)	64%	60.9%	36.2%	58%	22.6%	–
CCCCNc1ccc2c3c(cccc13)C(=O)N(c1cccc(-c3nn(-c4ccccc4)cc3-c3nc4ccccc4s3)c1)C2=O	93.1%	83.5%	107%	110%	100%	99.1%	117%	101%	109%	106%	89.5%	103%	99.1%	98.5%	109%	104%	101%	113%	99.6%	–
COc1cc(/C=C/C(=O)c2ccc(S(=O)(=O)NCCNc3nc(N(C)C)nc(N4CCOCC4)n3)cc2)cc(OC)c1OC	3.66% (active)	11.5%	-19.1% (active)	-100% (active)	50.1%	-100% (active)	26.5%	-65.1% (active)	28.3%	13.8%	-67.8% (active)	41.2%	-82% (active)	-100% (active)	-3.35% (active)	-68.1% (active)	-87.3% (active)	-26.5% (active)	-54.7% (active)	–
